B1: UCUCUCC (DNA:RNA)
RNA: GGGAGACCGGAAUUCAGAUUGUCCUCUCUCCUUAAAUCCCGUCGUAGCCACCA
DNA 1: CAATCTGAATTCCGGTCTCCC
DNA 2: TGGTGGCTACGACGGGATT
B2: GACACAG (DNA:RNA)
RNA: GGGAGACCGGAAUUCAGAUUGUCCGACACAGUUAAAUCCCGUCGUAGCCACCA
DNA 1: CAATCTGAATTCCGGTCTCCC
DNA 2: TGGTGGCTACGACGGGATT
B3: UCUUGGG (DNA:RNA)
RNA: B1 RNA with C28U, U29G, C30G, C31G
DNA 1: CAATCTGAATTCCGGTCTCCC
DNA 2: TGGTGGCTACGACGGGATT
B4: UCCGCCC (DNA:RNA)
RNA: B1 RNA with U27C, C28G, U29C
DNA 1: CAATCTGAATTCCGGTCTCCC
DNA 2: TGGTGGCTACGACGGGATT
B5: CCGCAGG (DNA:RNA)
RNA: B1 RNA with U25C, U27G, U29A, C30G, C31G
DNA 1: CAATCTGAATTCCGGTCTCCC
DNA 2: TGGTGGCTACGACGGGATT
B6: UGCUACU (DNA:RNA)
RNA: B1 RNA with C26G, U27C, C28U, U29A, C31U
DNA 1: CAATCTGAATTCCGGTCTCCC
DNA 2: TGGTGGCTACGACGGGATT
B7: CGGCACG (DNA:RNA)
RNA: B1 RNA with U25C, C26G, U27G, U29A, C31G
DNA 1: CAATCTGAATTCCGGTCTCCC
DNA 2: TGGTGGCTACGACGGGATT
B8: GGCCACG (DNA:RNA)
RNA: B2 RNA with A26G, A28C, C29A, A30C
DNA 1: CAATCTGAATTCCGGTCTCCC
DNA 2: TGGTGGCTACGACGGGATT
B9: GGCACCG (DNA:RNA)
RNA: B2 RNA with A26G, A30C
DNA 1: CAATCTGAATTCCGGTCTCCC
DNA 2: TGGTGGCTACGACGGGATT
B10: UGGGCGC (DNA:RNA)
RNA: B1 RNA with C26G, U27G, C28G, U29C, C30G
DNA 1: CAATCTGAATTCCGGTCTCCC
DNA 2: TGGTGGCTACGACGGGATT
B11: CUGGCGC (DNA:RNA)
RNA: B2 RNA with G25C, A26U, C27G, A28G, A30G, G31C
DNA 1: CAATCTGAATTCCGGTCTCCC
DNA 2: TGGTGGCTACGACGGGATT
B12: UGGCGGU (DNA:RNA)
RNA: B1 RNA with C26G, U27G, U29G, C30G, C31U
DNA 1: CAATCTGAATTCCGGTCTCCC
DNA 2: TGGTGGCTACGACGGGATT
B13: UGGCGCU (DNA:RNA)
RNA: B1 RNA with C26G, U27G, U29G, C31U
DNA 1: CAATCTGAATTCCGGTCTCCC
DNA 2: TGGTGGCTACGACGGGATT
B14: UGGGCGG (DNA:RNA)
RNA: B2 RNA with G25U, A26G, C27G, A28G, A30G
DNA 1: CAATCTGAATTCCGGTCTCCC
DNA 2: TGGTGGCTACGACGGGATT
B15: CUGGCGG (DNA:RNA)
RNA: B2 RNA with G25C, A26U, C27G, A28G, A30G
DNA 1: CAATCTGAATTCCGGTCTCCC
DNA 2: TGGTGGCTACGACGGGATT
B16: CAGCUCC (DNA:RNA)
RNA: B1 RNA with U25C, C26A, U27G
DNA 1: CAATCTGAATTCCGGTCTCCC
DNA 2: TGGTGGCTACGACGGGATT
B17: AGACUGC (DNA:RNA)
RNA: B1 RNA with U25A, C26G, U27A, C30G
DNA 1: CAATCTGAATTCCGGTCTCCC
DNA 2: TGGTGGCTACGACGGGATT
B18: AGGGAGG (DNA:RNA)
RNA: B2 RNA with G25A, A26G, C27G, A28G, C29A, A30G
DNA 1: CAATCTGAATTCCGGTCTCCC
DNA 2: TGGTGGCTACGACGGGATT
B19: AAGUGUC (DNA:RNA)
RNA: B2 RNA with G25A, C27G, A28U, C29G, A30U, G31C
DNA 1: CAATCTGAATTCCGGTCTCCC
DNA 2: TGGTGGCTACGACGGGATT
B20: UGAGCAU (DNA:RNA)
RNA: B2 RNA with G25U, A26G, C27A, A28G, G31U
DNA 1: CAATCTGAATTCCGGTCTCCC
DNA 2: TGGTGGCTACGACGGGATT
B21: UCAUGUU (DNA:RNA)
RNA: B1 RNA with U27A, C28U, U29G, C30U, C31U
DNA 1: CAATCTGAATTCCGGTCTCCC
DNA 2: TGGTGGCTACGACGGGATT
B22: GCUGUUA (DNA:RNA)
RNA: B1 RNA with U25G, C28G, C30U, C31A
DNA 1: CAATCTGAATTCCGGTCTCCC
DNA 2: TGGTGGCTACGACGGGATT
B23: GGCGCCG (DNA:RNA)
RNA: B2 RNA with A26G, A28G, A30C
DNA 1: CAATCTGAATTCCGGTCTCCC
DNA 2: TGGTGGCTACGACGGGATT
B24: GAAUUUG (DNA:RNA)
RNA: B2 RNA with C27A, A28U, C29U, A30U
DNA 1: CAATCTGAATTCCGGTCTCCC
DNA 2: TGGTGGCTACGACGGGATT
B25: GUCGGAU (DNA:RNA)
RNA: B2 RNA with A26U, A28G, C29G, G31U
DNA 1: CAATCTGAATTCCGGTCTCCC
DNA 2: TGGTGGCTACGACGGGATT
B26: GGGGGGA (DNA:RNA)
RNA: B2 RNA with A26G, C27G, A28G, C29G, A30G, G31A
DNA 1: CAATCTGAATTCCGGTCTCCC
DNA 2: TGGTGGCTACGACGGGATT
B27: GGGAUAG (DNA:RNA)
RNA: B2 RNA with A26G, C27G, C29U
DNA 1: CAATCTGAATTCCGGTCTCCC
DNA 2: TGGTGGCTACGACGGGATT
B28: GGGAUUG (DNA:RNA)
RNA: B2 RNA with A26G, C27G, C29U, A30U
DNA 1: CAATCTGAATTCCGGTCTCCC
DNA 2: TGGTGGCTACGACGGGATT
B29: CACCGGA (DNA:RNA)
RNA: B2 RNA with G25C, A28C, C29G, A30G, G31A
DNA 1: CAATCTGAATTCCGGTCTCCC
DNA 2: TGGTGGCTACGACGGGATT
B30: GUCCGGA (DNA:RNA)
RNA: B2 RNA with A26U, A28C, C29G, A30G, G31A
DNA 1: CAATCTGAATTCCGGTCTCCC
DNA 2: TGGTGGCTACGACGGGATT
B31: CGGAUAG (DNA:RNA)
RNA: B2 RNA with G25C, A26G, C27G, C29U
DNA 1: CAATCTGAATTCCGGTCTCCC
DNA 2: TGGTGGCTACGACGGGATT
B32: GGAUUUG (DNA:RNA)
RNA: B2 RNA with A26G, C27A, A28U, C29U, A30U
DNA 1: CAATCTGAATTCCGGTCTCCC
DNA 2: TGGTGGCTACGACGGGATT
B33: GUCGGGA (DNA:RNA)
RNA: B2 RNA with A26U, A28G, C29G, A30G, G31A
DNA 1: CAATCTGAATTCCGGTCTCCC
DNA 2: TGGTGGCTACGACGGGATT
B34: GGAUAGU (DNA:RNA)
RNA: B2 RNA with A26G, C27A, A28U, C29A, A30G, G31U
DNA 1: CAATCTGAATTCCGGTCTCCC
DNA 2: TGGTGGCTACGACGGGATT
B35: CGGAUUG (DNA:RNA)
RNA: B2 RNA with G25C, A26G, C27G, C29U, A30U
DNA 1: CAATCTGAATTCCGGTCTCCC
DNA 2: TGGTGGCTACGACGGGATT

Changes are numbered by the printed parent chain; changes in the protein carry UniProt numbers. Whole data set: some 16,000 sequences, median “ka relative to ugcaugu” near 0.0091, cut for the highest 2% near 0.032. Shown is part of a subset that was picked to be rich in the highest values.

The target of the test is T1, RBFOX1 RRM (Homo sapiens, UniProt Q9NWB1 109-208).
T1 sequence: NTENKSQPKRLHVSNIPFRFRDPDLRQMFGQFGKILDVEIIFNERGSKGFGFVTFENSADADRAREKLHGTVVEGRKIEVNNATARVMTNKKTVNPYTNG
Briefly: EMSA; HiTS-Eq, 1 nM pool, 10 min; buffer printed only for the single-RNA assays: 10 mM Tris pH 7.5, 150 mM NaCl, 3.4 mM EDTA, 0.001% NP-40, 30 C. The conditions noted are these: tags: His6 N-terminal (pET28a); label: 5' 32P. Summed up: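 Purified RbFox RRM, wild type or mutant, was incubated for 10 min in 50 µL with 1 nM of a 5′-radiolabelled RNA pool carrying 7 randomized nucleotides, whose flanks were annealed to DNA oligonucleotides, over a series of increasing protein concentrations. Unbound RNA was resolved on 8% native PAGE, cut out, reverse-transcribed, barcoded by PCR and sequenced on an Illumina HiSeq 2500. Relative association constants were derived from changes in read counts for each RNA species versus the control reaction and normalised to the cognate motif.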
Turning to B1, the binding signal is 0.00975 KA relative to UGCAUGU. As to B2, the binding signal was 0.00906 KA relative to UGCAUGU. As to B3, the binding signal was 0.00663 KA relative to UGCAUGU. Next, B4: 0.00894 KA relative to UGCAUGU; B5: 0.0108 KA relative to UGCAUGU. As for B6, the binding signal is 0.0158 KA relative to UGCAUGU.

On to B7, for which the binding signal is 0.0377 KA relative to UGCAUGU.

Regarding B8, the binding signal was 0.00911 KA relative to UGCAUGU. Consider B9, for which the binding signal is 0.0143 KA relative to UGCAUGU.

As to B10, the binding signal was 0.0335 KA relative to UGCAUGU. B11: the binding signal was 0.02 KA relative to UGCAUGU. As to B12, the binding signal was 0.0227 KA relative to UGCAUGU. B13: the binding signal was 0.0198 KA relative to UGCAUGU. On to B14, for which the binding signal was 0.0408 KA relative to UGCAUGU. As for B15, the binding signal is 0.00866 KA relative to UGCAUGU. To B16 belongs 0.00767 KA relative to UGCAUGU; to B17, 0.0128 KA relative to UGCAUGU; to B18, 0.0245 KA relative to UGCAUGU. With B19, the binding signal was 0.0153 KA relative to UGCAUGU. Turning to B20, the binding signal is 0.0172 KA relative to UGCAUGU. B21: the binding signal was 0.0106 KA relative to UGCAUGU.

As to B22, the binding signal was 0.0113 KA relative to UGCAUGU. As for B23, the binding signal was 0.00841 KA relative to UGCAUGU. With B24, the binding signal was 0.0172 KA relative to UGCAUGU. For B25, the binding signal was 0.00831 KA relative to UGCAUGU.

With B26, the binding signal is 0.0226 KA relative to UGCAUGU. Next, B27: 0.0337 KA relative to UGCAUGU.

For the molecule B28, the binding signal was 0.0593 KA relative to UGCAUGU.

Turning to B29, the binding signal was 0.00389 KA relative to UGCAUGU.

For the molecule B30, the binding signal was 0.00347 KA relative to UGCAUGU. For B31, the binding signal was 0.0228 KA relative to UGCAUGU. For B32, the binding signal is 0.034 KA relative to UGCAUGU.

B33: the binding signal was 0.0117 KA relative to UGCAUGU. For B34, the binding signal is 0.0169 KA relative to UGCAUGU. Turning to B35, the binding signal is 0.0329 KA relative to UGCAUGU.
